# This is a sample that favours compounds with a hit; in the whole collection about 12% have one here.
# Pf growth 48h: Primary qHTS for delayed death inhibitors of the malarial parasite plastid, 48 hour incubation; P. falciparum luciferase growth in erythrocytes, 48 h; Potency, µM (series often up to 28.7 µM), inactives show top-dose activity change, negative = inhibition, actives largely listed as inhibitors; 310,000 compounds, 5.9% hits; note: % is set by controls: 0 for no effect and ±100 for the full control effect
#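 Firefly luciferase activity from engineered P. falciparum reports growth; inhibitors lower the luminescent signal. Cultures contained 2% hematocrit erythrocytes at 0.1% final parasitemia.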
# Pf growth 96h: Primary qHTS for delayed death inhibitors of the malarial parasite plastid, 96 hour incubation; P. falciparum luciferase reporter growth, 96 h; Potency, µM (top dose mostly 28.7 µM), without a hit: at the highest dose activity change, negative = inhibition, usual class: inhibitors; 320,000 compounds, 6.9% hits; AID 504834, 2011; note: % is set by controls: 0 for no effect and ±100 for the full control effect
#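 Delayed-death screen, second-generation endpoint: infected erythrocytes, 2% hematocrit, 0.05% parasitemia final; 96 hours at 37 C, 5% CO2; luciferase detection reagent; luminescence decrease equals reduced growth.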
# Sm TGR block: qHTS Assay for the Inhibitors of Schistosoma Mansoni Peroxiredoxins. Schistosoma mansoni thioredoxin glutathione reductase (TGR), Q962Y6. purified TGR, DTNB reduction, TNB absorbance 405 nm. Potency, µM (series often up to 114 µM), inactives show at the highest dose activity change, negative = inhibition, usual class: inhibitors. 360,000 compounds, 3% hits; note: % is set by controls: 0 for no effect and ±100 for the full control effect; nearly all actives have a fitted effect of over 60% in size
#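 First, TGR (20 nM dispensed) and NADPH were mixed with compound. Second, a 15 min room-temperature incubation followed. Third, further NADPH and then DTNB were added to start the reaction. Finally, TNB absorbance was monitored kinetically.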
# AmpC inh no detg: qHTS Inhibitors of AmpC Beta-Lactamase (assay without detergent); P00811; AmpC nitrocefin hydrolysis, absorbance 480 nm, 0.0001% Triton; 330,000 compounds, 0.52% hits; AID 485341, 2010; Potency, µM (highest dose often 57.1 µM), inactives show top-dose activity change, negative = inhibition, hits mostly inhibitors;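 note: plate controls were no compound for no effect and no enzyme for full effect; nearly all actives have a fitted effect of over 20% in size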
# Target sequence (P00811 whole entry, looked up): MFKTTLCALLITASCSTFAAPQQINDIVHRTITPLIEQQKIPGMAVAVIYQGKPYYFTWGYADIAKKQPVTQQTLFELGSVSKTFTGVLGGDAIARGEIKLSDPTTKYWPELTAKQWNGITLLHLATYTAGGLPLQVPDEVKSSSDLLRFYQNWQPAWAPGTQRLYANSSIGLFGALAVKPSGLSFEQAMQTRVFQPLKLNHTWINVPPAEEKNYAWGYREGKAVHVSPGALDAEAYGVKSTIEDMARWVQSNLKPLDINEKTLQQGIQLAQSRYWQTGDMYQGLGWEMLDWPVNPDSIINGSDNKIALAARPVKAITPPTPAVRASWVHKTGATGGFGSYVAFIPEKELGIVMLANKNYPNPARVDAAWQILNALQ
#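 AmpC (5.3 nM in the dispensed reagent) in 20 mM phosphate pH 7.0 with 0.01% (detergent screen) or 0.0001% Triton X-100 was preincubated with compounds for 15 min at room temperature. Nitrocefin was then added from an 800 uM solution, and hydrolysis was followed at 480 nm.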
# SARS PLpro yeast: qHTS of Yeast-based Assay for SARS-CoV PLP | Potency, µM (doses to about 32.9 µM), for the others: at the highest dose activity, positive = growth rescue, actives largely listed as activators | AID 485353, 2010 | 330,000 compounds, 0.19% hits | S. cerevisiae expressing SARS-CoV PLpro, growth rescue; calls by dose curve; note: 0% is about no effect; nearly all actives have a fitted effect of over 55% in size
# AmpC detergent: qHTS Inhibitors of AmpC Beta-Lactamase (assay with detergent). Potency, µM (highest dose often 114 µM), inactives show top-dose activity change, negative = inhibition, most hits filed as inhibitors. AmpC hydrolysis of nitrocefin, absorbance 480 nm, 0.01% Triton. 370,000 compounds, 0.041% hits;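 note: 0% = no-compound wells and -100% = no-enzyme wells; nearly all actives have a fitted effect of over 25% in size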
#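 AmpC (5.3 nM in the dispensed reagent) in 20 mM phosphate pH 7.0 with 0.01% (detergent screen) or 0.0001% Triton X-100 was preincubated with compounds for 15 min at room temperature. Nitrocefin was then added from an 800 uM solution, and hydrolysis was followed at 480 nm.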
# * hit, by the source's call; ? = inconclusive; / = not tested or not shown. Unless noted, calls come from the whole dose curve; as a rule, active = well fitted curve in the direction sought with a large enough effect; inconclusive = small, poorly fitted or top-dose-only effect, or another doubt; inactive = no such curve, though single readings can be large; an effect the other way counts as inactive or inconclusive. Potency is the fitted concentration of half-maximal effect.
SMILES,Pf growth 48h,Pf growth 96h,Sm TGR block,AmpC inh no detg,SARS PLpro yeast,AmpC detergent
Cc1c(C(=O)NCC2COc3ccccc3O2)oc2ccc(S(=O)(=O)N3CC(C)CC(C)C3)cc12 (configuration not stated),8.28µM*,/,-0.1%,-29.5%,-6.2%,-9.5%
CN(CC(=O)Nc1ccccc1Cl)C(=O)c1cccc(S(=O)(=O)N2CCN(Cc3ccccc3)CC2)c1,?,-11.7%,8.0%,183.7%,9.1%,-1.5%
COc1ccc(CCNC(=O)CCc2c(C)c3cc4c(C)coc4c(C)c3oc2=O)cc1OC,/,/,-8.9%,/,/,?
O=C(C1CCN(c2ccc(N3CCOCC3)nn2)CC1)N1CCN(c2ccc(F)cc2)CC1,-22.6%,?,2.7%,44.4%,-3.8%,-3.1%
O=C1c2ccccc2C(=O)c2c1ccc(O)c2O,-3.6%,16.1%,/,/,/,/
CCCCN(CC)CCNC(=O)CN1C(=O)COc2ccc(S(=O)(=O)N3CCOCC3)cc21,/,/,-3.1%,/,/,-6.4%
Cc1c(C(=O)N(Cc2ccc(N(C)C)cc2)CC2CCCO2)oc2ccccc12 (configuration not stated),-21.1%,4.15µM*,-29.4%,103.3%,-10.7%,-8.9%
COC(=O)C1=C(C)N(C(C)C)C(=O)C1(NC(=O)c1ccc(C(C)(C)C)cc1)C(F)(F)F (configuration not stated),/,/,9.3%,/,/,0.4%
Cc1cccc(N(CC(=O)NCc2ccc3c(c2)OCO3)C(=O)CCC(=O)Nc2ccccn2)c1,13.1µM*,160.6%,-3.1%,18.4%,8.6%,?
O=S(=O)(c1cccs1)N1CN(C2CCCC2)c2nc3ccccc3nc21,?,?,0.0%,-48.5%,0.1%,-4.9%
C/C=C/c1ccc(OCCCNC2CCCC2)c(OC)c1,?,/,-23.6%,-3.6%,-3.9%,1.9%
Cc1cc(NS(=O)(=O)c2ccc(NC(=O)/C=C/c3ccc(C)o3)cc2)nc(C)n1,14.0%,7.38µM*,3.16µM*,-9.3%,1.8%,2.8%
CCCCCOC(=O)c1ccc(NC(=O)c2ccco2)cc1,1.31µM*,3.1%,0.1%,9.1%,-36.9%,2.7%
O=C1CC[C@@H](CN(Cc2ccccn2)Cc2nc(Cc3cccc(C(F)(F)F)c3)no2)N1,-3.9%,25.7%,0.2%,165.2%,0.4%,4.9%
CCN(Cc1ccccc1)C(=O)C(CC(C)C)NS(=O)(=O)c1ccc2c(c1)CCN2C(C)=O (configuration not stated),/,/,-2.5%,/,/,-2.0%
CCc1sc(C(=O)Nc2ccc(OC)c(S(=O)(=O)N3CCOCC3)c2)cc1C,/,/,/,41.0%,-1.0%,/
O=C1c2cc(F)ccc2-n2c1nc1ccccc1c2=O,0.0329µM*,0.0294µM*,-0.8%,-23.2%,-2.5%,-3.8%
COc1ccc(C(NC(=O)N2CC(C)OC(C)C2)C(Cl)(Cl)Cl)cc1F (configuration not stated),13.1µM*,3.29µM*,-4.7%,36.5%,26.4%,1.9%
O=C(NCCSc1c(-c2ccc(F)cc2)[nH]c2ccccc12)c1ccc(S(=O)(=O)N2CCOCC2)cc1,/,/,1.6%,/,/,9.7%
CCCc1sc(N/N=C/c2ccccn2)nc1-c1ccc(Br)cc1,1.65µM*,9.2%,3.9%,-33.1%,-11.2%,-0.3%
CCC(C(=O)NCCC1=CCCCC1)n1nc(C)c2c(C)n(-c3ccccc3)nc2c1=O (configuration not stated),?,11.7µM*,3.0%,53.6%,-0.3%,-14.6%
